Giardia FBPA inh: qHTS Assay for Inhibitors of Fructose-1,6-bisphosphate Aldolase from Giardia Lamblia. 290,000 compounds, 0.71% hits. A8B2U2. Potency, µM (highest dose often 59.6 µM), most hits filed as inhibitors. purified Giardia FBPA; also: nearly all actives have a fitted effect of over 55% in size
Target sequence (A8B2U2 whole entry, looked up): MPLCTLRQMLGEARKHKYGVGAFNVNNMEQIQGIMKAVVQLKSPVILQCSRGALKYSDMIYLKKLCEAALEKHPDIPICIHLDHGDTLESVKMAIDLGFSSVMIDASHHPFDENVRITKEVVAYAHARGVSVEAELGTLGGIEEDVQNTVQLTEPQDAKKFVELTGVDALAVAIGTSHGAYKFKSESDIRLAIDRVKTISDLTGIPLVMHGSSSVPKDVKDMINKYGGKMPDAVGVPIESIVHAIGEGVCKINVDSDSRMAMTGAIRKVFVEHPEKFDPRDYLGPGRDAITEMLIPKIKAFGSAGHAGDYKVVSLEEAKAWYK
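Giardia FBPA (40 nM reagent) was preincubated 10 min at RT with compound (up to 57.5 uM final), then substrate plus GAPDH/TPI/NAD/arsenate coupling system with diaphorase/resazurin was added; resorufin fluorescence (525/598 nm) was read after 20 min.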
Shiga inhibitor: A qHTS for Small Molecule Inhibitors of Shiga Toxin; inhibition, % at 38.7 µM; Vero cells, Shiga toxin protein synthesis inhibition reporter; AID 2315, 2010; 290,000 compounds, 9.2% hits; in the data active = inhibition mostly above about 28%, no sharp cut-off; inactive = mostly below about 43%
CHX counter: Cycloheximide Counterscreen for Small Molecule Inhibitors of Shiga Toxin; cell reporter, cycloheximide protein synthesis inhibition counterscreen; max response, %; 300,000 compounds, 12% hits; AID 2314, 2010; in the data active = max response mostly above about 13%, no sharp cut-off; inactive = mostly below about 14%; also: read at 38.3 µM for the half of the compounds with a filed dose
NS1 function inh: qHTS Assay for Inhibitors of Influenza NS1 Protein Function. Potency, µM (series often up to 46.1 µM). 270,000 compounds, 0.4% hits; calls by dose curve; also: actives are rising curves; nearly all actives have a fitted effect of over 50% in size
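OD600 was taken as the measure of yeast growth restored by compound in an NS1-expressing S. cerevisiae strain. Cells had been washed out of glucose medium and diluted 1:100 into galactose -URA medium, pH 6.0.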
LmPK inhibitor: qHTS Assay for Inhibitors of Leishmania Mexicana Pyruvate Kinase (LmPK). 290,000 compounds, 0.37% hits. Q27686. purified LmPK, Kinase-Glo ATP luminescence, 1 h. Potency, µM (doses to about 57.5 µM), actives largely listed as inhibitors
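In 50 mM imidazole pH 7.2 with 7 mM MgCl2, LmPK (0.1 nM) turned over PEP (0.5 mM) and ADP (0.1 mM) for 1 h at room temperature. Luciferase read-out of ATP.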
Hits are given with their value; n = inactive; u = inconclusive; x = no result given; + = active, no number; [ ] = remark or other dose. Hits are enriched below; roughly 14% of the tested compounds scored in any of these assays. Unless noted, calls follow the shape of the dose curve; as a rule, active = well fitted curve in the direction sought with a large enough effect; inconclusive = small, poorly fitted or top-dose-only effect, or another doubt; inactive = no such curve, though single readings can be large; an effect the other way counts as inactive or inconclusive.

SMILES	Giardia FBPA inh	Shiga inhibitor	CHX counter	NS1 function inh	LmPK inhibitor
CCOC(=O)C1(CCOc2ccccc2)CCN(Cc2cccc(OC)c2O)CC1	n	n	n	n	n
O=[N+]([O-])c1ccc2[nH]c3nc4ccccc4nc3c2c1	n	n	n	n	n
Cc1cccc(C(=O)N2CCN(c3ncnc4c3cnn4-c3ccccc3)CC2)c1	n	n	n	n	n
COc1ccc(NC(=O)NNC(=O)C(C)Oc2ccc3ccccc3c2)cc1OC (stereo unspecified)	n	n	n	n	n
C/C(=C\c1ccccc1)C(=O)NCCc1ccccc1	n	66	31	n	n
CCOC(=O)CN1C(=O)S/C(=C/c2ccc(N3CCCCC3)o2)C1=O	n	n	n	n	n
c1ccc(NC2=NCCN2CCC2CCCC2)cc1	n	n	n	n	n
C=CCc1ccc(OCC(O)COCC)c(OC)c1 (stereo unspecified)	n	127	36	n	n
CCOC(=O)c1oc2c(c1C)C(=O)CCC2	n	n	n	n	n
Clc1ccc(SCc2cc(-c3ccccc3)no2)cc1	n	n	n	n	n
Cc1ccccc1COC(=O)c1nn(-c2ccccc2)nc1N	n	54	32	x	n
CCOc1ccc2c(c1)sc(=NC(=O)C1CC1)n2C	n	62	39	n	n
CC(C)CC(=O)Nc1cc2c3c(c1)C(C)C(=O)N3CCC2 (stereo unspecified)	n	n	n	n	n
CC(=O)c1ccc(OCc2cc(C(=O)N(C)Cc3ccon3)no2)cc1	x	n	n	n	n
O=C(CCNC(=O)c1ccco1)Nc1ccc(OC(F)F)cc1	n	n	n	n	n
CC(C)[C@@H](C(=O)N1CCCC1)N1C(=O)N2CCc3c([nH]c4ccccc34)[C@@]2(C)C1=O	n	n	n	n	n
Cc1noc(C)c1C(=O)N1CCC[C@@]2(CCN(C(c3ccccc3)c3ccccc3)C2)C1	n	x	x	x	x
COCCNc1nc(C)nc2c1nc(-c1ccccc1)n2CCCN1CCCCC1C (stereo unspecified)	n	x	x	x	x
COc1cccc(NC(=O)C(Cc2ccccc2)NC(=O)C2CCC(C)CC2)c1 (stereo unspecified)	n	n	n	n	n
Cc1sc2ncn(CC(=O)NCC(=O)N3CCN(c4ccccc4F)CC3)c(=O)c2c1C	n	n	n	n	n
COc1cc(/C=N/N(C)c2ccccc2)cc(Cl)c1O	n	n	38	n	n
CCOC(=O)N1CCC(N(C(=O)Nc2ccc(CC)cc2)C(C)CC)CC1 (stereo unspecified)	n	n	14	n	n
COc1ccc(C(=O)N/N=C/c2ccc(SC)cc2)cc1	n	n	19	n	n
C#CCn1cc(/C=N/Nc2nc3ccccc3[nH]2)c2ccccc21	n	81	54	u	n
CNC(=O)C1CCN(S(=O)(=O)c2c(C)noc2/C=C/c2cccc(OC)c2)CC1	n	n	n	n	n
SMILES	Giardia FBPA inh	Shiga inhibitor	CHX counter	NS1 function inh	LmPK inhibitor
OCC1(Cc2ccc(F)cc2)CCCN(CCCC(F)(F)F)C1 (stereo unspecified)	n	n	n	n	n
COc1ccc(C(=O)OCC(=O)N(C)C2CCS(=O)(=O)C2)cc1S(=O)(=O)N1CCCc2ccccc21 (stereo unspecified)	n	n	20.0	x	n
C=CCNC(=O)C1CC(=O)N(c2ccc(OCC(=O)Nc3ccccc3)cc2)C1 (stereo unspecified)	n	47.9	30.1	n	n
O=C(CC1CC2CCC1C2)OCC(=O)c1c[nH]c2ccccc12 (stereo unspecified)	n	148	53	n	n
O=C(c1cc(-c2cccc(O)c2)on1)N1CCOCC1	n	23.4	12.8	n	n
c1ccc(-n2ncc3c(NCCCN4CCOCC4)ncnc32)cc1	x	148	34	n	n
CCOc1ccc(N2C(=O)c3ccccc3C2=O)cc1	n	n	n	n	n
COc1cccc(NC(=O)CNCc2ccccc2)c1	u	62.3	28.5	n	n
COC1(C)CCC2OC2(C)CCC2C1CC2(C)C (stereo unspecified)	n	x	x	x	x
CCOc1ccc2nc(N(Cc3ccccc3)C(=O)CCNC(C)=O)sc2c1	x	51	30	n	n
Cc1cccc(C)c1OCC(=O)OC/C(O)=C(\C#N)c1nc2ccccc2[nH]1	n	n	n	n	n
O=C(c1csnn1)N1CCC2(CC1)CCN(c1cccc(-c3ccccc3)c1)CC2	n	x	x	x	x
CNC(=S)N/N=C/c1ccccc1Cl	u	n	n	n	n
Fc1ccc(/C=N/Nc2cc(N3CCOCC3)ncn2)cc1	n	n	n	n	n
Cc1nc2nc(-c3ccc(Cl)cc3)cn2nc1C	n	93	38	n	u
O=C(NCc1ccc2c(c1)OCO2)c1ccco1	n	n	n	x	n
C/C(=N/Nc1ccccc1C(=O)O)c1cccs1	n	n	20	n	n
CN(C)c1ncc2nc(-c3cc(F)cc(F)c3)c(=O)n(C3CC3)c2n1	n	x	x	x	x
C/C(=N\NC(=O)c1ccc(Cl)cc1)c1ccccn1	n	85	40	n	n
CN(C)C1=NCCN1CCc1cccc(F)c1	n	n	n	n	n
Cc1ccc(N/N=C/c2ccncc2)cc1	n	86.6	42.4	n	n
O=C(Nc1ccc(-c2cnco2)cc1)c1ccccc1	n	93	47	n	n
COc1ccc(-c2noc(CCC(=O)Nc3cc(Cl)c(OC)cc3OC)n2)cc1	n	46	41	n	n
CC(Cc1ccsc1)NC(=O)CCc1nnc(COc2ccccc2)o1 (stereo unspecified)	n	n	19	n	n
CCCN(CCC)C(C)C(=O)NCC1(c2ccccc2)CCCC1 (stereo unspecified)	n	n	n	n	n
SMILES	Giardia FBPA inh	Shiga inhibitor	CHX counter	NS1 function inh	LmPK inhibitor
O=C(CSCc1ccccc1Cl)N1CCN(c2ccccn2)CC1	n	119	59	n	n
O=C(NC(=O)c1ccccc1)Nc1ccc(Cl)cn1	n	145	52	n	n
Cc1cc(-c2ccccc2)nc(N2CCC(C(=O)NCc3ccccc3Cl)CC2)n1	n	54.4	26.6	n	n
COc1cccc(Nc2nc(-c3ccc(O)cc3)cs2)c1	n	n	34.8	n	n
CCOc1ccc(C(=O)CSc2nnc3ccccn23)cc1	n	58	34	n	u
CCN(CC)CCNC(=O)c1ccc(NC(C)=O)cc1	n	n	n	n	n
O=C(/C=C/c1cccc([N+](=O)[O-])c1)OCC1CCCO1 (stereo unspecified)	n	26	11	n	n
COc1ccc(NC(=O)CN2CCc3ccccc3C2)c(OC)c1	n	n	13	n	n
O=C(Nc1nc(-c2ccncc2)cs1)c1ccc(F)cc1	n	n	n	n	n
O=C(CCCc1nc(-c2ccc(Cl)cc2)no1)NC1CCCC1	x	n	n	n	n

High-throughput results from PubChem BioAssay.
